Bioassay records: PubChem BioAssay, several laboratories
A selection: hits, their analogues and other compounds. The true share with any hit is near 4.4%.
IL1B cytotox = HUVEC cytotoxicity counter-screen, IL-1B stimulated; HUVEC cell count loss, Hoechst imaging; cell count reduction, % at 2 µM; 0.41% of 94,000 active; AID 845;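 active = cell count reduction more than 3 SD above the screen-wide mean, cut at about 70% in these data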;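 also: normalized per plate to untreated control cells as the no-loss baseline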
NFkB transloc inh = blocks IL-1B driven NFkB nuclear translocation in HUVEC cells | inhibition, % at 2 µM | 0.43% of 94,000 active | HUVEC IL-1B NFkB p65 nuclear translocation imaging;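 active = inhibition above about 30% together with a positive call from visual inspection of the well image, limit read from the data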;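 also: nuclear over cytoplasmic p65 intensity ratio measured by imaging; 0% = IL-1B stimulated DMSO wells and 100% = unstimulated DMSO wells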
IL1B NFkB pot = enhances IL-1B driven NFkB nuclear translocation; HUVEC IL-1B NFkB p65 nuclear translocation imaging; activation, % at 2 µM; 0.3% of 94,000 active;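 active = activation above 40%, about the mean plus 3 SD, also judged a hit on visual image review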;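 also: percent activation is computed from the nuclear over cytoplasmic p65 intensity ratio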
Cav32 inh = blocks human Cav3.2 T-type calcium channel. B-score at 10 µM. O95180. Cav3.2-expressing cells, Fluo-4 calcium fluorescence FDSS; stronger effect = lower value. 4% of 100,000 active;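 active = single-dose well whose peak fluorescence ratio is a statistical outlier from its plate by either plate-standardised score or position-corrected B-score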
An asterisk follows results filed as active; / = no result given.

SMILES	IL1B cytotox	NFkB transloc inh	IL1B NFkB pot	Cav32 inh
COc1ccc2nc(NC(=O)C3CCCN3S(=O)(=O)c3ccc(C)cc3)sc2c1 (stereo not drawn)	-9.2	-6.5	6.5	-3.69*
O=C(NC(=S)Nc1ccccc1)c1cc(-c2ccccc2)nc2ccccc12	-35.3	-1.8	1.8	-2.29
CCOC(=O)c1c(NC(=O)C(F)(OC)C(F)(F)F)sc(C(=O)N2CCCCC2)c1C (stereo not drawn)	-35.1	12.0	-12.0	/
O=C(c1ccco1)N1CCN(S(=O)(=O)c2cccc(C(F)(F)F)c2)CC1	-6.9	-8.3	8.3	-0.00255
COc1ccccc1N(C(=O)NCc1ccccc1)C1=NCC(C)S1 (stereo not drawn)	2.4	6.7	-6.7	-4.69*
CC(C)(C)n1nnnc1C(c1ccc(Cl)cc1)N(Cc1cccnc1)Cc1ccco1 (stereo not drawn)	-3.2	-7.4	7.4	-9.48*
O=C(/C=C/c1ccccc1)NCCSc1ccc(Cl)cc1	-18.5	-5.8	5.8	-4.25*
CC1(CCc2ccc(O)cc2)NC(=O)NC1=O (stereo not drawn)	-89.7	-21.5	21.5	0.00797
O=C(Nc1ccccc1N1CCOCC1)c1ccccc1NS(=O)(=O)c1ccc(F)cc1	13.6	-22.4	22.4	/
O=C(CS(=O)(=O)Cc1ccccc1)Nc1nc2ccccc2s1	16.5	1.9	-1.9	-2.4
CC(C)CC(C(=O)Nc1oc(-c2ccccc2)c(-c2ccccc2)c1C#N)N1C(=O)c2ccccc2C1=O (stereo not drawn)	-5.2	1.0	-1.0	-3.37
CC(NC(=O)Nc1cccnc1)(C(F)(F)F)C(F)(F)F	/	/	/	-0.856
Cc1ccc2c(CC(=O)OC(C)C(=O)NCc3ccc4c(c3)OCO4)coc2c1 (stereo not drawn)	-23.9	3.6	-3.6	-5.13*
COc1ccc(C2(C(F)(F)F)NC(=O)N(C)C(=O)N2C)cc1 (stereo not drawn)	/	/	/	0.48
COC(=O)C1CCN(C(=O)c2ccccc2Oc2ccccc2)CC1	-11.4	-33.2	33.2	-0.0428
Cc1nn(Cc2ccccc2)c2sc(C(=O)N3CCN(Cc4ccc5c(c4)OCO5)CC3)cc12	3.5	-13.2	13.2	-4.3*
CCn1c(SCC(=O)Nc2oc(-c3ccccc3)c(-c3ccccc3)c2C#N)nnc1-c1ccco1	-26.8	3.8	-3.8	-4.72*
CC1CC(N(C(=O)c2ccco2)c2ccccc2)c2ccccc2N1C(=O)c1ccco1 (stereo not drawn)	1.9	0.5	-0.5	-5.33*
C/C(=N\NC(=O)c1ccccc1O)c1c(O)cc(C)oc1=O	0.7	5.3	-5.3	-0.0477
COc1cccc(N2CCN(Cc3nc(N)nc(Nc4ccccc4)n3)CC2)c1	-23.3	0.7	-0.7	-1.9
Oc1ccc(CNCC2COc3ccccc3O2)cc1 (stereo not drawn)	13.3	13.2	-13.2	0.147
CCCCNCc1cccn1-c1ccccc1	10.4	12.4	-12.3	0.419
CCOC(=O)C1Cn2c(nc3c(c2=O)C(C)(C)Cc2ccccc2-3)S1 (stereo not drawn)	-6.6	-13.0	13.0	-6.41*
CCOc1cc(CNc2ccccc2)cc(Br)c1OCC(=O)NC(C)(C)C	-4.0	-5.4	5.4	-5.08*
Nc1ccc(C(=O)N/N=C/c2ccccc2)cc1	12.4	-13.9	13.9	-5.08*
SMILES	IL1B cytotox	NFkB transloc inh	IL1B NFkB pot	Cav32 inh
COc1cccc(NC(=O)CSc2nc3ccccc3cc2Cc2ccccc2)c1	9.0	3.6	-3.6	-4.01*
CC(C)(C)n1nnnc1C(c1cccnc1)N(Cc1ccccc1)Cc1cccs1 (stereo not drawn)	-3.0	-3.1	3.1	-3.86
O=C1CS/C(=C\[N+](=O)[O-])N1c1ccccc1	5.3	-7.8	7.8	0.167
FC(F)(F)c1cc(C(F)(F)F)c2ccc(Oc3ccccc3)nc2n1	-9.4	-17.1	17.1	-4.73*
Cc1cccc2cc(CN(C(=O)c3cnccn3)C3CCCCC3)c(Cl)nc12	-41.6	-1.4	1.4	-2.47
CCOC(=O)CSc1nc2ccccc2c(=O)[nH]1	/	/	/	1.06
CCOc1cc(N2CCOCC2)c(OCC)cc1NC(=O)CSc1cccc[n+]1[O-]	-12.8	-69.6	69.6*	1.01
Cc1cc2cc(CNC(=O)Cc3cccs3)ccc2n1C	/	/	/	-4.23*
O=S1(=O)NC[C@]23C[C@H](c4ccc(F)cc4)[C@@H](C[C@@H]21)O3	/	/	/	-0.00327
Cc1cc(C(=O)CN2C(=O)NC(C)(c3cccc(Br)c3)C2=O)c(C)n1Cc1ccco1 (stereo not drawn)	-10.2	10.1	-10.1	/
Cc1cc(C(=O)CN2C(=O)NC3(CCCc4ccccc43)C2=O)c(C)n1Cc1cccs1 (stereo not drawn)	-31.5	-7.4	7.4	-7.44*
CCN(CC)C(c1ccc(C)cc1)c1nnnn1C1CCCCC1 (stereo not drawn)	-10.7	5.2	-5.2	-2.07
CCN(CC)S(=O)(=O)c1ccc2c(c1)nc(SCC(=O)NC1CC1)n2-c1ccccc1OC	-4.1	-10.1	10.1	-3.35
CC1=CC(C)=Nc2ccccc2N1	7.9	-10.8	10.8	1.02
CCOC(=O)c1ccc(NC(=O)NC2CC3CCC(C2)N3Cc2nnnn2Cc2ccco2)cc1 (stereo not drawn)	-3.6	-16.8	16.8	-6.07*
COc1ccccc1N1CCN(CC(O)COc2ccc3c(c2)CCC3)CC1 (stereo not drawn)	-4.4	2.0	-2.0	-6.13*
